# Source: PubChem
# ssDAF12 agonist = activators of S. stercoralis DAF-12 nuclear receptor. HEK293 ssDAF-12/GRIP1 lit1-tk-luc reporter, luminescence; % of 3 µM dafachronic acid response. activation, % at 6.8 µM. 370,000 tested, 1% active. AID 652126;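 active = activation above the mean over all tested compounds plus 3 SD, cut at about 0.9% in these data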
# DAX1 inh-1 = NR0B1 (DAX1) inhibition. P51843. HEK293 Gal4-DAX1 luciferase reporter, luminescence. inhibition, % at 6.75 µM. 340,000 tested, 0.99% active. AID 504766;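 active = inhibition above the mean over all tested compounds plus 3 SD, cut at about 4.2% in these data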;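 note: inhibition shows as a rise in luminescence from relieved DAX1 repression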
# Target sequence (P51843 207-470 limits assumed): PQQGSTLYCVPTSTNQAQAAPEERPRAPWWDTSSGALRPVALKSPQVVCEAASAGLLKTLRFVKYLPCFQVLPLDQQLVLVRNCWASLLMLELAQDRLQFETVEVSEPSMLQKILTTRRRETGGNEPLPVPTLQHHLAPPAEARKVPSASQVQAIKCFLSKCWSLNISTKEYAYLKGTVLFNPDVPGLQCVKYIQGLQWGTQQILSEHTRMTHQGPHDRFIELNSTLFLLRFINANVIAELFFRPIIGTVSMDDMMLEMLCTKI
# PolyA inhibitor = inhibitors of polyadenylation in S. cerevisiae; 300,000 tested, 0.02% active; activity score, % at 12 µM; S. cerevisiae SKY197-pL101 polyadenylation reporter, beta-gal luminescence; efflux-impaired pdr1/pdr3 knockout yeast; score 100 = 6 SD above DMSO;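 active = lowest replicate activity score at least 50, where 100 means six control SD above control mean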;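 note: yeast exposed to compound for 9 h at 30 °C; higher score means more reporter readthrough which indicates perturbed polyadenylation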
# hcDAF-12 act = H. contortus DAF-12 activation, primary screen. HEK293 hcDAF-12 lit1-tk-luc reporter, luminescence; 0% DMSO, 100% Δ7-dafachronic acid. activation, % at 6.8 µM. 370,000 tested, 1.4% active. AID 652067;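 active = activation above the mean of all tested compounds plus 3 SD, cut at about 5.5% in these data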
# hgDAF12 agonist = hgDAF-12 agonism, primary luciferase screen; activation, % at 6.8 µM; AID 687014; 370,000 tested, 1.8% active; HEK293 GAL4-hgDAF12 UAS-luciferase reporter, agonist luminescence; normalized to butyrate control;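 active = activation above a cutoff set at the mean of all screened compounds plus 3 SD, cut at about 10% in these data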
# DAX1 inh-2 = inhibitors of DAX1 repression of SF-1 activated StAR promoter | AID 652010 | HEK293T StAR-luciferase reporter, SF-1/DAX-1 repression relief | 370,000 tested, 1.1% active | inhibition, % at 6.8 µM;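 active = inhibition above the mean over all tested compounds plus 3 SD, cut at about 3.6% in these data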;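 note: higher inhibition means more luminescence from relief of DAX-1 repression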
# A number is an active result; i = inactive; nt = no result shown. Only some compounds are listed: those with a hit (about 4.1% of all), similar ones and a draw of the others.
SMILES,ssDAF12 agonist,DAX1 inh-1,PolyA inhibitor,hcDAF-12 act,hgDAF12 agonist,DAX1 inh-2
O=C1CCC[C@@H]2Cc3nc4cc5c(cc4cc3[C@@H]3CCN1[C@H]23)OCO5,i,6.1,nt,i,i,i
Cc1ccc2nc(C3CCCCC3)c(Cc3cccc(F)c3)n2c1,i,nt,nt,i,i,i
Cc1n[nH]c2ccccc2c1=O,i,i,nt,i,i,i
CCc1sc(C(=O)Nc2ccc3c(c2)OCCO3)cc1Br,i,i,i,i,11,7.1
COc1ccc(S[C@]2(C(=O)N3CCN(c4ncccn4)CC3)CC(=O)N(P(=O)(OC)OC)[C@@H]2c2ccc(OC)cc2)cc1,i,nt,nt,i,i,i
COc1ccc(NC(=O)C/C(C)=N/NC(=O)c2cccs2)c([N+](=O)[O-])c1,i,i,i,i,11,i
O=C(O)C1C2CCC(C2)C1C(=O)Nc1ccccc1 (stereo not drawn),i,4.3,i,i,i,i
CC/C(C)=N/N1C(=O)c2ccccc2NC1(C)CC (stereo not drawn),i,6.2,i,i,i,i
CCOC(=O)C(NC(=O)c1ccccc1)(OCc1ccc(F)cc1)C(F)(F)F (stereo not drawn),i,i,i,i,12,i
CN(C(=S)NC(=O)/C=C/c1ccc(F)cc1)C1CCCCC1,i,i,i,i,i,i
COc1cccc(N=Nc2ccc3ccccc3c2O)c1,1.6,i,i,i,i,i
CCNC(=O)NC(=O)COC(=O)c1ccccc1SCC(=O)NC(=O)NCC,2.3,i,i,7.9,12,3.9
COc1ccc2sc(NC(C)=O)nc2c1,i,i,i,i,11,i
Cc1ccc(-c2nc3ccsc3c(=O)o2)cc1,i,i,i,5.9,i,i
O=C1S/C(=C\c2ccc(O)c([N+](=O)[O-])c2)C(=O)N1c1ccccc1Cl,i,i,83.1,i,i,i
CN(C)C(=O)C12CCC(C)(C(=O)C1Br)C2(C)C (stereo not drawn),1.0,i,i,i,i,i
CC(=O)Nc1sc2c(c1C(N)=O)CCC2,i,i,i,i,i,i
COc1ccc(C(CNC(=O)CSc2ccccc2F)N2CCOCC2)cc1 (stereo not drawn),1.1,i,i,i,i,i
CCOc1ccc(C(=O)C(C)OC(=O)CN2C(=O)NC(C)(C)C2=O)cc1 (stereo not drawn),i,i,i,i,i,i
Cc1ccc(-n2c(CSc3nc(C)cc(C)n3)nnc2SCC(=O)NCc2ccco2)cc1,0.9,i,i,5.6,i,i
COC(=O)C(CN)CN1C(=O)c2ccccc2C1=O (stereo not drawn),i,nt,nt,i,i,i
Cc1ccc(-n2nnc(-c3cccnc3Cl)n2)cc1,i,i,i,i,11.6,i
COc1ccc(NC(=O)CSc2nnc(NC(=O)C3CCC3)s2)cc1,i,i,i,i,i,i
COc1ccc(C(=O)N2CCC[C@@H]2C(=O)N2CCC[C@@H]2C(=O)NCc2ccccc2)cc1F,i,nt,nt,i,i,i
CN1C(=O)C(O)(c2nnc(-c3ccccc3)o2)c2ccccc21 (stereo not drawn),1.1,i,i,i,i,i
SMILES,ssDAF12 agonist,DAX1 inh-1,PolyA inhibitor,hcDAF-12 act,hgDAF12 agonist,DAX1 inh-2
Cn1c(C(=O)NC2CCCCC2)cc2sccc21,i,i,i,6.0,i,i
O=C(Nc1ccccc1)Nc1cccc2ccccc12,i,i,i,i,i,i
CS(=O)(=O)Nc1ccc(C2=NN(S(C)(=O)=O)C(c3ccc4c(c3)OCO4)C2)cc1 (stereo not drawn),i,i,i,i,11,i
O=C(Nc1ccc(Cl)cc1)c1cccs1,i,i,i,i,12,i
CCc1ccc(N=C2NC(=O)/C(=C/c3cc(OC)c(O)c(OC)c3)S2)cc1,i,i,91.2,i,i,i
CCOC(=O)c1sc2nc3c(cc2c1N)COC(C(C)C)C3 (stereo not drawn),i,4.3,i,i,i,i
COCCNC(=O)C1CC(c2ccc([N+](=O)[O-])cc2)=NO1 (stereo not drawn),i,i,i,i,i,i
O=C(NC1=NC2CCCCC2N1)c1ccccc1 (stereo not drawn),i,i,nt,i,i,3.8
CCCC(=O)Nc1cccc(S(=O)(=O)N(C)c2ccccc2)c1,i,i,i,i,i,i
Clc1ccc(SCc2cn3ccccc3n2)cc1,i,i,i,i,12,i
